Experiment [1] concerns the target T1, Mitogen-activated protein kinase 12 (Homo sapiens) (UniProt P53778).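 Note: values are averaged p38gamma kinase inhibition readings, compounds tested at 1 µM.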
T1 sequence (whole entry): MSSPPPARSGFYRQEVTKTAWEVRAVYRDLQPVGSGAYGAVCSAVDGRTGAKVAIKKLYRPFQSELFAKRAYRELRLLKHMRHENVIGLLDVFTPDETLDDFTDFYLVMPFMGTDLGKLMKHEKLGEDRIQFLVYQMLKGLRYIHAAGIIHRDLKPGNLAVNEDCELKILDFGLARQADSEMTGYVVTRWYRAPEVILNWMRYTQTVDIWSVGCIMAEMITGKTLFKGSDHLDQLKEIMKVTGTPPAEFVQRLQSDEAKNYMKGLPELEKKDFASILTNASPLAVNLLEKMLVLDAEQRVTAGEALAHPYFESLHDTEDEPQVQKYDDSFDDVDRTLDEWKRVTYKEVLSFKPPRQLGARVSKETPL
The note with it: at 1 µM.

Experiment [2] addresses SRSF protein kinase 1 (Homo sapiens) (UniProt Q96SB4). Particulars: at 0.1 µM.
Experiment [3] shares this target. Particulars: at 1 µM.
In experiment [4] the target is Phosphatidylinositol 4,5-bisphosphate 3-kinase catalytic subunit alpha isoform (Homo sapiens) (UniProt P42336). Particulars: at 0.1 µM.
Chain of Phosphatidylinositol 4,5-bisphosphate 3-kinase catalytic subunit alpha isoform (Homo sapiens) (P42336 whole entry, canonical isoform): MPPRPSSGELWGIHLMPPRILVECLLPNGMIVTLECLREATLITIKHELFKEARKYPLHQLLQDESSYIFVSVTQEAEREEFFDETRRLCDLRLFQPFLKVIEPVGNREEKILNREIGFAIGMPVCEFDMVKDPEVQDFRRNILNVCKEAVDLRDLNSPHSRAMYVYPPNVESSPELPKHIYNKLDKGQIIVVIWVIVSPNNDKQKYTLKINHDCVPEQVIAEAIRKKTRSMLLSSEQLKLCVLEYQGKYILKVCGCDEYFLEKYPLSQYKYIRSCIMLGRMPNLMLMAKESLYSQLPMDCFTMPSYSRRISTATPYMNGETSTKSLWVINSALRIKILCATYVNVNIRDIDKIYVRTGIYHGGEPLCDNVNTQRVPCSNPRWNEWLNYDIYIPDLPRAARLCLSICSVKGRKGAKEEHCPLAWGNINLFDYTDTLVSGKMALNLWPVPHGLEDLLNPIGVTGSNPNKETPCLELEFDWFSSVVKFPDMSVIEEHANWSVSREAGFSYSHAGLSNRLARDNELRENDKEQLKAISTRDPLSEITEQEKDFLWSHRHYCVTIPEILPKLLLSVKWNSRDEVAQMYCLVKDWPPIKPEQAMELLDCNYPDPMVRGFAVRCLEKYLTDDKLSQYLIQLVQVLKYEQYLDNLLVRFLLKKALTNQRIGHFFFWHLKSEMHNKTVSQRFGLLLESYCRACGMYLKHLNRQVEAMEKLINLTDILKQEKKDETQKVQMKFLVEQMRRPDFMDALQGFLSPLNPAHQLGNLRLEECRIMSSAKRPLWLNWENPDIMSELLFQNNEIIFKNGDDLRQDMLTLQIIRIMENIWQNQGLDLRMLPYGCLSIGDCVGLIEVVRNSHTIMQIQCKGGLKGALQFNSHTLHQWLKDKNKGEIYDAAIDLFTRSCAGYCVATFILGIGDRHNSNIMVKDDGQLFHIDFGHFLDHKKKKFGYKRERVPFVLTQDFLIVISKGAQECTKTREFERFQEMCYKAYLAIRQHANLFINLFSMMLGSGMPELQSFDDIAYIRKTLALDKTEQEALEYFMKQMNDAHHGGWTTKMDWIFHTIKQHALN
The target is the same in experiment [5]. Particulars: at 1 µM.
In experiment [6] the target is T2, Phosphatidylinositol 4,5-bisphosphate 3-kinase catalytic subunit delta isoform (Homo sapiens) (UniProt O00329).
T2 sequence (whole entry): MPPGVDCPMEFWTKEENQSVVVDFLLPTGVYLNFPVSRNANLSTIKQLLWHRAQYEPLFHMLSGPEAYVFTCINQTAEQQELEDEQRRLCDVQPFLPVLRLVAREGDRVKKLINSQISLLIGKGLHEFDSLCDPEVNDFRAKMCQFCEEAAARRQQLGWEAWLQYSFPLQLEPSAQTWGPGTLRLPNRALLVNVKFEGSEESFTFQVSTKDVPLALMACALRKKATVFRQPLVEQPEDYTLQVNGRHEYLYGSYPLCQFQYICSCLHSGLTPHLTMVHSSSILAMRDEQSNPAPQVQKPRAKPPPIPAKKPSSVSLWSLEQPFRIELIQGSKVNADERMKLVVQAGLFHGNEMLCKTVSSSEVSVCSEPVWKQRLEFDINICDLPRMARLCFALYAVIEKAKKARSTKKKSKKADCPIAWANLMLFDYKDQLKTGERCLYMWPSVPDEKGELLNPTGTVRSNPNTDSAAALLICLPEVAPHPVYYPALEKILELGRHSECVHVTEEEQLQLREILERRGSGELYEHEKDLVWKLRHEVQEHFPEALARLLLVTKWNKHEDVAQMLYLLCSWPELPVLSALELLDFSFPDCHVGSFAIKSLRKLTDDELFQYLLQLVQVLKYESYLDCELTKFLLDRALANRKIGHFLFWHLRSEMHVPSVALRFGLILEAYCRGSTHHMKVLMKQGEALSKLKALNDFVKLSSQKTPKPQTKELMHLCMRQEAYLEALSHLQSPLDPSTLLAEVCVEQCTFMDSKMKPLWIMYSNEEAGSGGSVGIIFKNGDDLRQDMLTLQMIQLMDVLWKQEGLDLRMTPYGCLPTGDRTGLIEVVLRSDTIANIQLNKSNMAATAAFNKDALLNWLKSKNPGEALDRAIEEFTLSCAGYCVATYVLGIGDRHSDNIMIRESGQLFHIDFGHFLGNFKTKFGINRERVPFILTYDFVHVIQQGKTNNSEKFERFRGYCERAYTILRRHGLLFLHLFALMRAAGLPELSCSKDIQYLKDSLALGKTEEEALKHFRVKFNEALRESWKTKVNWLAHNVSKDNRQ
Particulars: at 0.1 µM.

Experiment [7] deals with T2, Phosphatidylinositol 4,5-bisphosphate 3-kinase catalytic subunit delta isoform (Homo sapiens). The note with it: at 1 µM.
In experiment [8] the target is Phosphatidylinositol 4-kinase beta (Homo sapiens) (UniProt Q9UBF8). The note with it: at 0.1 µM.
Chain of Phosphatidylinositol 4-kinase beta (Homo sapiens) (Q9UBF8 2-816 limits assumed): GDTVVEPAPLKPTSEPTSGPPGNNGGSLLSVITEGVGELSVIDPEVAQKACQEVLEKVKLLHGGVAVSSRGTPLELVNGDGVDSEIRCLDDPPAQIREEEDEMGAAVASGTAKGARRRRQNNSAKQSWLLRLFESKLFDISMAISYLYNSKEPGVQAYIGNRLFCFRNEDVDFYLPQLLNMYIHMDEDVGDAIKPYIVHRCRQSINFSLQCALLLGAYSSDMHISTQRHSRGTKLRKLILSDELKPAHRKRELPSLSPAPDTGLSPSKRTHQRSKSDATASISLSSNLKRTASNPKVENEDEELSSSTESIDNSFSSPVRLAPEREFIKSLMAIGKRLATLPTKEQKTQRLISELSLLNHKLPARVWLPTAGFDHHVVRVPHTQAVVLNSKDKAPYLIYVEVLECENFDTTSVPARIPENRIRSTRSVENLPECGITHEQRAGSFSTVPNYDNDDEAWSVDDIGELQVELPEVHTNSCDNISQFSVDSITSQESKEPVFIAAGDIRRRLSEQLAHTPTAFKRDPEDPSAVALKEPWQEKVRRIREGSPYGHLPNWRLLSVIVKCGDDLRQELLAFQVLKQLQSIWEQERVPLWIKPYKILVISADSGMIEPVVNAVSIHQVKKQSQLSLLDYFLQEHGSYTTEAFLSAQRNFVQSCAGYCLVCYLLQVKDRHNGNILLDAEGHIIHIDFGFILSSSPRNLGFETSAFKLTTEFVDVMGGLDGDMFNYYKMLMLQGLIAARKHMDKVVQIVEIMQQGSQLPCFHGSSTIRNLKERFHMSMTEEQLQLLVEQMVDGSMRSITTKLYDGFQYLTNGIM
Experiment [9] shares this target. The note with it: at 1 µM.
The target in experiment [10] is Sphingosine kinase 1 (Homo sapiens) (UniProt Q9NYA1). Particulars: at 0.1 µM.
Chain of Sphingosine kinase 1 (Homo sapiens) (Q9NYA1 whole entry): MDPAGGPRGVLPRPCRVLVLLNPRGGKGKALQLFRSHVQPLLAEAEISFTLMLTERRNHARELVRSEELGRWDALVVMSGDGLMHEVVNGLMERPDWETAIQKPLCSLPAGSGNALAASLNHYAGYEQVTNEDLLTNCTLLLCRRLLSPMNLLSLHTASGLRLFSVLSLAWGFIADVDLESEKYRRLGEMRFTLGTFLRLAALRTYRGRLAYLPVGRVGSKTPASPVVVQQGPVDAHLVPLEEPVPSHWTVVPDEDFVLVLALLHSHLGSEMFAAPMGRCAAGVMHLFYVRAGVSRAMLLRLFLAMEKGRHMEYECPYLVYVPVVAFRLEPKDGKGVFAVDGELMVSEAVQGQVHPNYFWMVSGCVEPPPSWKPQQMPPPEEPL
Experiment [11] shares this target. Particulars: at 1 µM.
For experiment [12], the target named is T3, Sphingosine kinase 2 (Homo sapiens) (UniProt Q9NRA0).
T3 sequence (whole entry): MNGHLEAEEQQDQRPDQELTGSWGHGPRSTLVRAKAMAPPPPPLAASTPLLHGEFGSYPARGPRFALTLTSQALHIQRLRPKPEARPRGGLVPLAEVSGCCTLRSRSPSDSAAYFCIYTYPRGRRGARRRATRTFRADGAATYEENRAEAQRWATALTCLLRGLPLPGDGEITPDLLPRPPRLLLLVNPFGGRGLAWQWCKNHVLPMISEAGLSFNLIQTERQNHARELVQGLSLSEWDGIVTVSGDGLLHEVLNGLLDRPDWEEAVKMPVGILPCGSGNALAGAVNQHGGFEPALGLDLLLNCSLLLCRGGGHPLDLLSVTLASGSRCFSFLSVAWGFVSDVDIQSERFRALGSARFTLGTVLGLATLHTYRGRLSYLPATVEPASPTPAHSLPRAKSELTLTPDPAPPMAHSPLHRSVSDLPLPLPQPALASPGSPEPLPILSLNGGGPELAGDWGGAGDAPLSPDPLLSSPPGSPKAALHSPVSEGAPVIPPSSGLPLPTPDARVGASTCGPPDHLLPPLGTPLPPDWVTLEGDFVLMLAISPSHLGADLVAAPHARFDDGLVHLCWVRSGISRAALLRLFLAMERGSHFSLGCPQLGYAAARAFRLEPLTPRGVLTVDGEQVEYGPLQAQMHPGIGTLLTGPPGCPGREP
The note with it: at 0.1 µM.

In experiment [13] the target is T3, Sphingosine kinase 2 (Homo sapiens). Particulars: at 1 µM.
Experiment [14] has as its target Casein kinase II subunit alpha (Homo sapiens) (UniProt P68400). Particulars: at 0.1 µM.
Experiment [15] has the same target. Particulars: at 1 µM.
The target in experiment [16] is T4, Inhibitor of nuclear factor kappa-B kinase subunit alpha (Homo sapiens) (UniProt O15111).
T4 sequence (whole entry): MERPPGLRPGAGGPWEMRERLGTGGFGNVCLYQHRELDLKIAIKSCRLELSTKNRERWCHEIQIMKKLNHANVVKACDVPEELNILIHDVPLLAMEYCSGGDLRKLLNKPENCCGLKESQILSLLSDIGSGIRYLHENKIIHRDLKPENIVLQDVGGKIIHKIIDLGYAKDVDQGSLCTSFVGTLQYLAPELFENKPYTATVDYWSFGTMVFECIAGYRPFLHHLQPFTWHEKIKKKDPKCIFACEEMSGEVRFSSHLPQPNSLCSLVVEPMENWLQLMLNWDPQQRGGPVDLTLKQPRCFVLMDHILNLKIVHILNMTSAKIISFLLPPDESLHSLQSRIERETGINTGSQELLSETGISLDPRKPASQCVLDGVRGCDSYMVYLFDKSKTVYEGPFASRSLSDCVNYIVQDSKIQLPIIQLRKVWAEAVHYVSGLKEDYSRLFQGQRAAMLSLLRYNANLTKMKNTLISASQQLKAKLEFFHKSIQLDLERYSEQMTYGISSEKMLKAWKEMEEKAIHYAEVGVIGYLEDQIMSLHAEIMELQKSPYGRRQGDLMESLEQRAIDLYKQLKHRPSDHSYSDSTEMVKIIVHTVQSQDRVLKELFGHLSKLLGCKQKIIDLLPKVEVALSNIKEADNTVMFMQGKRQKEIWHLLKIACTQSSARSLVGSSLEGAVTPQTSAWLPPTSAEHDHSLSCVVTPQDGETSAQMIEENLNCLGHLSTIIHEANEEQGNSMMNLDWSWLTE
The note with it: at 0.1 µM.

The target of experiment [17] is T4, Inhibitor of nuclear factor kappa-B kinase subunit alpha (Homo sapiens). The note with it: at 1 µM.
The target of experiment [18] is T5, Inhibitor of nuclear factor kappa-B kinase subunit beta (Homo sapiens) (UniProt O14920).
T5 sequence (whole entry): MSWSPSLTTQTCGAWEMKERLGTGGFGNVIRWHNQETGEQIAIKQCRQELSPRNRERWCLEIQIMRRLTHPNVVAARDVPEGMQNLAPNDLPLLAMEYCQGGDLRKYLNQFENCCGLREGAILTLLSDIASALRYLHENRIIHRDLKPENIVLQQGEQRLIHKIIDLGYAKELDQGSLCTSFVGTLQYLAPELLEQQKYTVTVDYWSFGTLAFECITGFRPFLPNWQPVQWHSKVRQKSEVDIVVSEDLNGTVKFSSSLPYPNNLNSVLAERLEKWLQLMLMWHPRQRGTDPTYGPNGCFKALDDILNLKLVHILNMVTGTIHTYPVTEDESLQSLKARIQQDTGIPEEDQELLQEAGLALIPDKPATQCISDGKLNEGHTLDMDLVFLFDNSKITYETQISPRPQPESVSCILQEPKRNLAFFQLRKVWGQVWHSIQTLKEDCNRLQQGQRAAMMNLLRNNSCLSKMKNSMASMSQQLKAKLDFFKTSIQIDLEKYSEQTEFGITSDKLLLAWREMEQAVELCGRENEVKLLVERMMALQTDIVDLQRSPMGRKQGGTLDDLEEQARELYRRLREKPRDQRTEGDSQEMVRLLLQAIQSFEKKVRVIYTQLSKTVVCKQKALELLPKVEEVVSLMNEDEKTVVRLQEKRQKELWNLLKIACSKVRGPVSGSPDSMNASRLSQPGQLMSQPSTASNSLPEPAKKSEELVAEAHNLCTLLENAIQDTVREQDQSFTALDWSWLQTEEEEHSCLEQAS
Particulars: at 0.1 µM.

The target of experiment [19] is T5, Inhibitor of nuclear factor kappa-B kinase subunit beta (Homo sapiens). Particulars: at 1 µM.
Experiment [20] has as its target T6, Inhibitor of nuclear factor kappa-B kinase subunit epsilon (Homo sapiens) (UniProt Q14164).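 Note: mean inhibition of IKKε reported, from the GSK PKIS dataset.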
T6 sequence (whole entry): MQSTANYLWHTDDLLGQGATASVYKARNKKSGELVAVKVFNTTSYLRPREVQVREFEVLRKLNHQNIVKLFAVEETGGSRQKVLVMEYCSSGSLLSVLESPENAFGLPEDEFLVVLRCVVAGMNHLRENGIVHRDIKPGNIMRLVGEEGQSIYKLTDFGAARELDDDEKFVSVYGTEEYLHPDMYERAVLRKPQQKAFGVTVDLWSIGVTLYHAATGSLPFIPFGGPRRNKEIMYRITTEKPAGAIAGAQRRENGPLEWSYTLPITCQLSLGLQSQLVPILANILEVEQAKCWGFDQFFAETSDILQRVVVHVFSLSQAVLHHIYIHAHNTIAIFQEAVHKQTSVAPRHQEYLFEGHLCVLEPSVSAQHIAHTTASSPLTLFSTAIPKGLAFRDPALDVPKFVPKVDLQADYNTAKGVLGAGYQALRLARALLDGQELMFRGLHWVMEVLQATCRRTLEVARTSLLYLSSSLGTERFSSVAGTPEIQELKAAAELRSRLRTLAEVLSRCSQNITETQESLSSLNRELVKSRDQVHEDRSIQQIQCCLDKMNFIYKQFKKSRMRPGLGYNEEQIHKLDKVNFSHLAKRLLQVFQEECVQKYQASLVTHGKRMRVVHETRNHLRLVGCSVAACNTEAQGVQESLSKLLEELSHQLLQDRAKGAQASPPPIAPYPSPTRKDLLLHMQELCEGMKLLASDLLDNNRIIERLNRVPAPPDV
The note with it: at 0.1 µM.

Each structure is given as a SMILES string.

Chain of Casein kinase II subunit alpha (Homo sapiens) (P68400 whole entry, looked up): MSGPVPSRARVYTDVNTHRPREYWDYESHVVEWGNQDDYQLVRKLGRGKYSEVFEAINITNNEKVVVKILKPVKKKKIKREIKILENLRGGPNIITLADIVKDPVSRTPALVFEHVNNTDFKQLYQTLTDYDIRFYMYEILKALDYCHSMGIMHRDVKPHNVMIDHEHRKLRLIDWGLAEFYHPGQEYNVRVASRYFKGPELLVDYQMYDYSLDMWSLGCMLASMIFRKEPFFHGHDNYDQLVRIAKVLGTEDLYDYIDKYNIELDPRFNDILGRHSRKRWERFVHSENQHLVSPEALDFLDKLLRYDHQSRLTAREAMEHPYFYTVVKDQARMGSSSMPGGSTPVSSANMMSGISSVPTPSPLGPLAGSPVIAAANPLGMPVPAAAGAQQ
Chain of SRSF protein kinase 1 (Homo sapiens) (Q96SB4 whole entry): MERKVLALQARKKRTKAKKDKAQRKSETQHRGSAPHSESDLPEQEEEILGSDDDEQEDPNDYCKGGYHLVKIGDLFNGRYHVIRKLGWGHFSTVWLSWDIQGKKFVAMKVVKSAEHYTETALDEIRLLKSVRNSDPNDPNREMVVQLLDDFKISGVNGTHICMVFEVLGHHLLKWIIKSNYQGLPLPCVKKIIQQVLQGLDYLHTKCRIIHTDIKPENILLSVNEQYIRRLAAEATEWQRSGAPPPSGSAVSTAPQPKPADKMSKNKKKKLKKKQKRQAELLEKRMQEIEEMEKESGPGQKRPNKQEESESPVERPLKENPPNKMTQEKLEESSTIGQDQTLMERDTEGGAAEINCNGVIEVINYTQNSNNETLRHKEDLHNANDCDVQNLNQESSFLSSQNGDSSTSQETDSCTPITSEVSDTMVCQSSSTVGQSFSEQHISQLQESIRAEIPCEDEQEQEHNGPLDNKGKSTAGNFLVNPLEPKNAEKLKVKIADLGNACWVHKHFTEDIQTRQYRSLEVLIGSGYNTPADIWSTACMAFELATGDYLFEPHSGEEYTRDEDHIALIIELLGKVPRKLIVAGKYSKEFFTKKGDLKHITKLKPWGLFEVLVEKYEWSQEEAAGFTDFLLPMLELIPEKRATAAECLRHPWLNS

The term inhibition denotes the change of the read-out against control, counted positive when it falls. For the compound `Fc1ccc(-c2c(-c3ccncc3)nc3n2CCS3)cc1`, the inhibition in experiment [1] was 2.27%; in experiment [2] it was -0.47%; in experiment [3], -2.14%; in experiment [4], 2.88%; in experiment [5], 4.64%; in [6], 2.37%. Also, the inhibition is 3.22% in experiment [7]; -2.06% in experiment [8]; 1.12% in experiment [9]; 3.13% in experiment [10]; 1.66% in [11]; 0.08% in experiment [12]. In addition, the inhibition was 0.64% in experiment [13]; 2.23% in [14]; 2.3% in [15]; 7.58% in [16]; 3.05% in [17]; 2.88% in experiment [18]. For the same compound, the inhibition in experiment [19] was determined as 3.75%; in [20], 4.09%.
Consider `Nc1nccc(-c2c(-c3ccc(F)cc3)ncn2C2CCC(O)CC2)n1` (stereo not given), for which the inhibition in [1] is -0.94%; in experiment [2] it was 1.95%; in [3] it was 4.67%; in [4], 16.6%; in experiment [5], 3.18%; in experiment [6], 3.72%. For the same compound, the inhibition was 7.23% in experiment [7]; -6.38% in [8]; -0.81% in experiment [9]; 0.34% in experiment [10]; -4.02% in experiment [11]; 2.29% in experiment [12]. In addition, the inhibition in experiment [13] was 0.26%; in experiment [14] it was -0.03%; in experiment [15], 1.03%; in experiment [16] it was 2.77%; in experiment [17] it was 5.56%; in experiment [18], 0.1%. In addition, the values for the inhibition in [19] and in experiment [20] were -1.66% and -3.9%, respectively.
For `COc1ccc(C2=C(N3CCc4ccccc43)C(=O)NC2=O)cc1`, the inhibition was 3.4% in [1]; -1.12% in [2]; 0.76% in [3]; 6.53% in experiment [4]; 12.6% in [5]; 5.26% in experiment [6]. Further, the inhibition in experiment [7] is 9.11%; in experiment [8], 3.23%; in [9] it was -7.57%; in experiment [10], 0.25%; in experiment [11], -5.21%; in experiment [12], 0.83%. Moreover, the inhibition turned out to be 0.21% in [13]; 5.6% in [14]; 6.96% in experiment [15]; 9.04% in [16]; 6.68% in [17]; 6.54% in [18]. The inhibition in [19] amounted to 3.83%; in [20], 13.5%.
